This note sets out measurements from PubChem BioAssay (NCI).

Experiment [1] is described as follows: NCI Yeast Anticancer Drug Screen. Data for the rad50 strain (AID 155).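 Note: 0% = growth of vehicle-only cultures of the same strain.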 Particulars: S. cerevisiae rad50 strain growth inhibition, hits give high values. In a few lines:
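Cells are treated with compound, grown, and their growth is then scored against vehicle-only cultures of the same repair-deficient yeast strain.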

Experiment [2] can be described thus: NCI Yeast Anticancer Drug Screen. Data for the mec2-1 strain (AID 157). The conditions noted are these: S. cerevisiae mec2-1 strain, hits give high values. In a few lines:
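Yeast mec2-1 mutant treated with compound. Readout: growth inhibition vs vehicle controls.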

The nature of experiment [3]: NCI Yeast Anticancer Drug Screen. Data for the sgs1 mgt1 strain (AID 161).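 Note: 0% = growth of cultures given vehicle only.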 The conditions noted are these: S. cerevisiae sgs1 mgt1 strain, hits give high values. In a few lines: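 Genetically altered yeast, compound exposure, growth inhibition relative to vehicle.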
Experiment [4] is described as follows: NCI Yeast Anticancer Drug Screen. Data for the cln2 rad14 strain (AID 165).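 Note: 0% = growth equal to vehicle treated cultures.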 Particulars: S. cerevisiae cln2 rad14 strain, hits give high values. In a few lines: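 cln2 rad14 yeast strain; compound exposure; growth inhibition read vs vehicle controls.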
Experiment [5] can be described thus: NCI Yeast Anticancer Drug Screen. Data for the bub3 strain (AID 167). The conditions noted are these: S. cerevisiae bub3 mutant strain, hits give high values. In a few lines:
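Part of a panel of yeast mutants defective in DNA damage repair or cell cycle regulation. Each strain is grown with compound, and inhibition is calculated relative to solvent-treated cultures.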

Experiment [6] is described as follows: NCI Yeast Anticancer Drug Screen. Data for the mlh1 rad18 strain (AID 175). Particulars: S. cerevisiae mlh1 rad18 strain growth inhibition, hits give high values. In a few lines: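 Yeast w/ defined DNA-repair lesions; compound exposure; growth vs vehicle controls → % inhibition.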
[7] abbreviates: at 5.0 µM (retest, dose inferred, filed as 0.5).
The mark [8] stands for this setting: at 50.0 µM (retest, dose inferred, filed as 5.0).

About 79,000 compounds went through this panel and 15% of them were active in at least one assay; those are over-represented in the sample as a whole. Unmarked numbers belong to inactive results. Calls of active or inactive are those of the source. Cut-off read from the data, not from the text of the source: active = growth inhibition above about 70%; inactive = the rest.

For the molecule `O=Nc1ccc(O)c(/C=N/O)c1`, the growth inhibition in experiment [1] (setting [7]) is 19%; in experiment [1] (setting [8]) it was 94% (active); in experiment [1] (at 50.0 µM), 87.3% (active); in experiment [2] (setting [7]), 11%; in experiment [2] (setting [8]), 96% (active); in experiment [2] (at 50.0 µM), 91% (active). Besides, the growth inhibition in experiment [3] (setting [7]) was 6%; in experiment [3] (setting [8]), 90% (active); in experiment [3] (at 50.0 µM), 92.1% (active); in experiment [4] (setting [7]), 24%; in experiment [4] (setting [8]), 95% (active); in experiment [4] (at 50.0 µM), 83.8% (active). The growth inhibition in experiment [5] (setting [7]) is 1%; in experiment [5] (setting [8]), 99% (active); in experiment [5] (at 50.0 µM), 90% (active); in experiment [6] (setting [7]) it was 1%; in experiment [6] (setting [8]) it was 97% (active); in experiment [6] (at 50.0 µM), 88.9% (active).

On to `O=[N+]([O-])c1ccccc1C(c1ccc2ccccc2c1O)N1CCOCC1` (configuration not stated), for which the growth inhibition in experiment [1] (setting [7]) is 99% (active); in experiment [1] (setting [8]) it was 95% (active); in experiment [1] (at 50.0 µM), 97.5% (active); in experiment [2] (setting [7]), 100% (active); in experiment [2] (setting [8]), 97% (active); in experiment [2] (at 50.0 µM) it was 97.8% (active). Besides, the growth inhibition in experiment [3] (setting [7]) was 99% (active); in experiment [3] (setting [8]), 98% (active); in experiment [3] (at 50.0 µM), 94.8% (active); in experiment [4] (setting [7]), 78% (active); in experiment [4] (setting [8]) it was 96% (active); in experiment [4] (at 50.0 µM), 97% (active). Also, the growth inhibition is 99% (active) in experiment [5] (setting [7]); 97% (active) in experiment [5] (setting [8]); 95.8% (active) in experiment [5] (at 50.0 µM); 98% (active) in experiment [6] (setting [7]); 97% (active) in experiment [6] (setting [8]); 95.4% (active) in experiment [6] (at 50.0 µM).

`N#Cc1ccc(Oc2nc3ccccc3nc2-c2ccccc2)cc1`: the growth inhibition is 0% in experiment [1] (setting [7]); 21% in experiment [1] (setting [8]); 38.2% in experiment [1] (at 50.0 µM); -4% in experiment [2] (setting [7]); 39% in experiment [2] (setting [8]); 22.2% in experiment [2] (at 50.0 µM). In addition, the growth inhibition was 12% in experiment [3] (setting [7]); 52% in experiment [3] (setting [8]); 33.9% in experiment [3] (at 50.0 µM); -6% in experiment [4] (setting [7]); 23% in experiment [4] (setting [8]); 62.8% in experiment [4] (at 50.0 µM). The growth inhibition in experiment [5] (setting [7]) is 5%; in experiment [5] (setting [8]), 86% (active); in experiment [5] (at 50.0 µM), 27.8%; in experiment [6] (setting [7]) it was -4%; in experiment [6] (setting [8]) it was 27%; in experiment [6] (at 50.0 µM), 53.5%.

On to `COc1cc(NCc2ccc3nc(-c4ccccc4)c(N)nc3c2)cc(OC)c1OC`, for which the growth inhibition is 7% in experiment [1] (setting [7]); -19% in experiment [1] (setting [8]); -8.3% in experiment [1] (at 50.0 µM); -1% in experiment [2] (setting [7]); -12% in experiment [2] (setting [8]); -9.45% in experiment [2] (at 50.0 µM). Moreover, the growth inhibition in experiment [3] (setting [7]) was -3%; in experiment [3] (setting [8]), 7%; in experiment [3] (at 50.0 µM), 50%; in experiment [4] (setting [7]), 5%; in experiment [4] (setting [8]) it was 3%; in experiment [4] (at 50.0 µM), 16.6%. Moreover, the growth inhibition in experiment [5] (setting [7]) was 8%; in experiment [5] (setting [8]) it was -10%; in experiment [5] (at 50.0 µM) it was 37.2%; in experiment [6] (setting [7]) it was -16%; in experiment [6] (setting [8]) it was 5%; in experiment [6] (at 50.0 µM), 70.3% (active).

`O=S(=O)(O)c1ccc(N=Nc2ccc3c(S(=O)(=O)O)cccc3c2O)c2ccccc12`: the growth inhibition was 10% in experiment [1] (setting [7]); -5% in experiment [1] (setting [8]); -1.35% in experiment [1] (at 50.0 µM); 6% in experiment [2] (setting [7]); -16% in experiment [2] (setting [8]); -21.6% in experiment [2] (at 50.0 µM). Moreover, the growth inhibition is 0% in experiment [3] (setting [7]); -18% in experiment [3] (setting [8]); -37.2% in experiment [3] (at 50.0 µM); -25% in experiment [4] (setting [7]); -78% in experiment [4] (setting [8]); 35% in experiment [4] (at 50.0 µM). In addition, the growth inhibition in experiment [5] (setting [7]) is -2%; in experiment [5] (setting [8]), -9%; in experiment [5] (at 50.0 µM), -16.1%; in experiment [6] (setting [7]) it was -5%; in experiment [6] (setting [8]), -9%; in experiment [6] (at 50.0 µM) it was 5%.

With `CC(C)(C)c1ccc(O)c(O)c1`, the growth inhibition was 2% in experiment [1] (setting [7]); 56% in experiment [1] (setting [8]); 63.4% in experiment [1] (at 50.0 µM); 10% in experiment [2] (setting [7]); 51% in experiment [2] (setting [8]); 61.6% in experiment [2] (at 50.0 µM). In addition, the growth inhibition is 11% in experiment [3] (setting [7]); 54% in experiment [3] (setting [8]); 79.8% (active) in experiment [3] (at 50.0 µM); -1% in experiment [4] (setting [7]); 16% in experiment [4] (setting [8]); -8.95% in experiment [4] (at 50.0 µM). Further, the growth inhibition in experiment [5] (setting [7]) was -3%; in experiment [5] (setting [8]) it was 23%; in experiment [5] (at 50.0 µM), 37.6%; in experiment [6] (setting [7]), 10%; in experiment [6] (setting [8]), 75% (active); in experiment [6] (at 50.0 µM) it was 81.2% (active).

For `Clc1ccc(N2CCN(CCCN3CCN(c4ccc(Cl)cc4)CC3)CC2)cc1`, the growth inhibition is -2% in experiment [1] (setting [7]); 29% in experiment [1] (setting [8]); 67.9% in experiment [1] (at 50.0 µM); -6% in experiment [2] (setting [7]); 35% in experiment [2] (setting [8]); 18.5% in experiment [2] (at 50.0 µM). For the same molecule, the growth inhibition in experiment [3] (setting [7]) is -14%; in experiment [3] (setting [8]) it was 74% (active); in experiment [3] (at 50.0 µM) it was 81.2% (active); in experiment [4] (setting [7]), -3%; in experiment [4] (setting [8]) it was 30%; in experiment [4] (at 50.0 µM), 6.25%. The growth inhibition in experiment [5] (setting [7]) was -3%; in experiment [5] (setting [8]), 24%; in experiment [5] (at 50.0 µM), 24.9%; in experiment [6] (setting [7]), 4%; in experiment [6] (setting [8]), 42%; in experiment [6] (at 50.0 µM) it was 31.8%.

With `CCCC(=O)C1=C(O)C(Cc2c(O)c(C)c(O)c(C(=O)CCC)c2O)=C(O)C(C)(C)C1=O`, the growth inhibition in experiment [1] (setting [7]) was -1%; in experiment [1] (setting [8]), 52%; in experiment [1] (at 50.0 µM), 98.2% (active); in experiment [2] (setting [7]), 4%; in experiment [2] (setting [8]), 34%; in experiment [2] (at 50.0 µM), 92.9% (active). The growth inhibition is 6% in experiment [3] (setting [7]); 56% in experiment [3] (setting [8]); 98.5% (active) in experiment [3] (at 50.0 µM); -4% in experiment [4] (setting [7]); 83% (active) in experiment [4] (setting [8]); 99.1% (active) in experiment [4] (at 50.0 µM). Besides, the growth inhibition in experiment [5] (setting [7]) was -1%; in experiment [5] (setting [8]), 92% (active); in experiment [5] (at 50.0 µM), 98.3% (active); in experiment [6] (setting [7]) it was 7%; in experiment [6] (setting [8]), 66%; in experiment [6] (at 50.0 µM) it was 99% (active).

For the molecule `CN=C(N)N/N=C(\C)c1ccc2c(ccc3ccccc32)c1`, the growth inhibition was 11% in experiment [1] (setting [7]); 98% (active) in experiment [1] (setting [8]); 89.2% (active) in experiment [1] (at 50.0 µM); 14% in experiment [2] (setting [7]); 99% (active) in experiment [2] (setting [8]); 91.2% (active) in experiment [2] (at 50.0 µM). Besides, the growth inhibition is 13% in experiment [3] (setting [7]); 99% (active) in experiment [3] (setting [8]); 90.8% (active) in experiment [3] (at 50.0 µM); -3% in experiment [4] (setting [7]); 98% (active) in experiment [4] (setting [8]); 91.3% (active) in experiment [4] (at 50.0 µM). The growth inhibition in experiment [5] (setting [7]) was 33%; in experiment [5] (setting [8]), 99% (active); in experiment [5] (at 50.0 µM), 88.3% (active); in experiment [6] (setting [7]), 35%; in experiment [6] (setting [8]) it was 97% (active); in experiment [6] (at 50.0 µM), 91.7% (active).
